By AC50 is commonly meant the midpoint of the concentration-response curve, whichever way the signal moves.

Molecules are shown by their SMILES. Calls of active or inactive are those of the source. How the source made its calls: active means hit-call score of the fitted dose curve at least 0.9, where 1 is the maximum; inactive means score below 0.9.

A short description of this test: CCTE_Deisenroth_DEVTOX-GLR_Meso_CellCount: Viability Assessment in CCTE's DevTox GLR-Meso Assay, Deisenroth Lab. The protocol: CCTE_Deisenroth_DEVTOX-GLR_Meso assay is a cell-based, multiplex-readout assay that uses RUES2-GLR, a human pluripotent cell line, with measurements taken at 48 hours after chemical dosing in a 384-well microplateCCTE_Deisenroth_DEVTOX-GLR_Meso_CellCount is 1 of 4 assay components calculated from the CCTE_Deisenroth_DEVTOX-GLR_Meso assay and it measures cell count. Using fluorescent nuclei staining, gain-of-signal activity can be used to understand changes in cell viability with fluorescent microscopy. It is designed to make measurements of nuclei counts as a surrogate for cell number, as detected with optical fluorescence microscopy by Perkin Elmer Harmony nuclei detection algorithm. To generalize the intended target to other relatable targets, this assay component is annotated to the cell cycle intended target family, where the subfamily is cytotoxicity.Data from the assay component CCTE_Deisenroth_DEVTOX-GLR_Meso_CellCount was analyzed as 1 assay endpoint. The endpoint the percent change in cell count relative to the 0.2% DMSO control in the CCTE_Deisenroth_DEVTOX-GLR_Meso assay. Furthermore, this assay endpoint can be referred to as a primary readout, because this assay has produced multiple assay endpoints where this one serves as a measure of cytotoxicity.
All assay protocols are aligned to the DevTox GLR-Endo assay workflow. Cells are seeded into 384-well microplates for 24 hours prior to initiating differentiation in defined media for a total duration of 48 hours. A total of two chemical exposures are administered in 24-hour intervals during the 48-hour differentiation period. At the assay termination point, cells are fixed and stained with a fluorescent dye demarcating the nucleus. High-content imaging is used to acquire brightfield and fluorescent channel images across 5 fields per well. Cell identification and mean biomarker fluorescence intensities are calculated with image analysis software to determine the total cell counts for viability assessment and the biomarker expression frequency for each lineage-dependent assay. A typical experimental design tests a 10-point concentration series (1 nM - 200 uM) for 28 compounds in single technical replicate. Assay plate controls include non-differentiated pluripotent cells (baseline control), lineage-specific differentiated cells (differentiation control), and DMSO solvent exposed differentiated cells (solvent control). Experiments typically comprise a minimum of four experimental replicates (n=4).
For the compound `Nc1nc2ncc(CNc3ccc(C(=O)N[C@@H](CCC(=O)O)C(=O)O)cc3)nc2c(=O)[nH]1`, the compound was called inactive.

For `Nc1cccc2c1C(=O)N(C1CCC(=O)NC1=O)C2=O` (stereo unspecified), the compound was classed as inactive. As for `O=C1CCC(N2C(=O)c3ccccc3C2=O)C(=O)N1` (stereo unspecified), the call was inactive. Take `CC1=C(/C=C/C(C)=C/C=C/C(C)=C\C(=O)O)C(C)(C)CCC1`: the half-maximal activity concentration (AC50) is 18.6 µM (active). Same read-out and setting: the value for `CC(C)(c1ccc(O)cc1)c1ccc(O)cc1` was 33.5 µM (active). On to `CN(Cc1cnc2nc(N)nc(N)c2n1)c1ccc(C(=O)N[C@@H](CCC(=O)O)C(=O)O)cc1`, for which the compound was called inactive. As to `O=C1NS(=O)(=O)c2ccccc21`, the compound was classed as inactive.

Consider `CCN(CC)CCNC(=O)c1c(C)[nH]c(/C=C2\C(=O)Nc3ccc(F)cc32)c1C`, for which the concentration at half-maximal activity (AC50) was 1.18 µM (active). Turning to `CC1(C)S[C@@H]2[C@H](NC(=O)Cc3ccccc3)C(=O)N2[C@H]1C(=O)O`, the compound was classed as inactive. In the case of `CCCC(CCC)C(=O)O`, the compound was called inactive.

Turning to `CC1=C(/C=C/C(C)=C/C=C/C(C)=C/C(=O)O)C(C)(C)CCC1`, the AC50 was 18.5 µM (active). In the case of `O=c1[nH]cc(F)c(=O)[nH]1`, the AC50 is 4.95 µM (active). The same measure, in the same setting: the result for `O=C1NC(=O)C(c2ccccc2)(c2ccccc2)N1` reads 100 µM (active); that for `CS(=O)(=O)OCCCCOS(C)(=O)=O`, 57.8 µM (active).

For the compound `CC/C(=C(/CC)c1ccc(O)cc1)c1ccc(O)cc1`, the AC50 is 2.86 µM (active). Consider `CC(=O)Nc1ccc(O)cc1`, for which the outcome was inactive.

Values taken from PubChem BioAssay AID2284422 (EPA ToxCast).
